High-throughput results as filed in PubChem BioAssay.
IL-1B inflam inh – blocks inflammasome-driven IL-1 beta release. 360,000 compounds, 4.7% hits. activity change, % at 57.5 µM. THP-1 LPS/ATP IL-1B secretion, AlphaLISA, 16 h; stronger effect = lower value. AID 743279; in the data active means activity change below about -50%; inconclusive means mostly about -30% to -49%; further: on the % scale 0 is the no-effect control and ±100 the full control effect
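Secreted IL-1B measured by AlphaLISA bead assay after 16 h compound exposure of THP-1 cells; compounds (final up to 57.5 uM) added 1 h before LPS (250 ng/mL) and ATP (1.25 mM) stimulation; lower signal means less secretion.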
D3 ag – activates the human D3 dopamine receptor; max activation, %; 410,000 compounds, 0.58% hits; P35462; D3R DiscoveRx beta-arrestin cells, luminescence, 90 min; in the data active means max activation above about 30%; further: 0% is about no effect
Target sequence (P35462 whole entry, looked up): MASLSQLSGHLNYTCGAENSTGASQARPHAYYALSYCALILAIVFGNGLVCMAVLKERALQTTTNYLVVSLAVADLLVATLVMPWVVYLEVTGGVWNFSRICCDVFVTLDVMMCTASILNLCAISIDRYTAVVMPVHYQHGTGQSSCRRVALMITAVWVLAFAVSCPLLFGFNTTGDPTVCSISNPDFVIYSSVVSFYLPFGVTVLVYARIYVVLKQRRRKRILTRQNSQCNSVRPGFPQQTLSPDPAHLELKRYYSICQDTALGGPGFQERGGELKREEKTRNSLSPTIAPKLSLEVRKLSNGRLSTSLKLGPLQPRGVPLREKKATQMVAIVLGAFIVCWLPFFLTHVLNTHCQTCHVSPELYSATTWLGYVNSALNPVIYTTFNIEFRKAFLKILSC
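Agonist mode: compounds and dopamine controls were applied to plated cells for 90 min at 37 degrees C after an overnight attachment at 1500 cells/well. Luminescent read-out followed 30 - 60 minutes at room temperature with DiscoveRx detection reagent.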
a7 integrin act – activates integrin-mediated alleviation for muscular dystrophy; AID 624291; Potency, µM (top dose mostly 38.3 µM), for the others: top-dose activation, most hits filed as activators; alpha7betagal myoblasts, beta-gal FDG fluorescence, 48 h; 350,000 compounds, 0.064% hits;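 further: potency means the concentration at half of the fitted maximal effect; 100% = response of the positive control SU9516; nearly all actives have a fitted effect of over 60% in size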
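Alpha7betagal+/- myoblasts (passage 13) were plated 16-24 hr, then exposed to compounds (1:260 dilution of DMSO stock) for 48 hours at 37C. After MPER lysis, β-galactosidase reporter activity was read as FDG fluorescence (ex 480/em 540) after 30 minutes.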
ATXN viability – viability counter-screen for ATXN expression inhibitors | S2 cells (HEK-293 line with an ATXN2-luciferase reporter) viability, CellTiter-Fluor protease fluorescence, 24 h | Potency, µM (series often up to 56.7 µM), usual class: cytotoxic | 400,000 compounds, 0.49% hits; further: potency means the concentration at half of the fitted maximal effect; nearly all actives have a fitted effect of over 40% in size
DRD3 antagonist – antagonists of human D3 dopamine receptor; 360,000 compounds, 2.5% hits; D3R cells, DiscoveRx beta-arrestin luminescence, antagonist mode; stronger effect = lower value; max response, negative = inhibition, %; P35462; AID 652054; in the data active means max response below about -50%; inconclusive means no clear call, values can overlap the other calls; further: on the % scale 0 is the no-effect control and ±100 the full control effect
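Cells plated overnight at 1500 cells/well, then exposed to library compounds with dopamine controls for 90 minutes at 37 degrees C. DiscoveRx reagent added for 30–60 minutes at room temperature; luminescence read, quantitative HTS format.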
ATXN2 expr inh – ATXN2 expression inhibition. Potency, µM (doses to about 57 µM), for inactives: at the top dose activity change, negative = inhibition, most hits filed as inhibitors. HEK-293 ATXN2-luciferase reporter, luminescence, 24 h. AID 1745845. 360,000 compounds, 0.72% hits; further: potency means the concentration at half of the fitted maximal effect; on the % scale 0 is the no-effect control and ±100 the full control effect; nearly all actives have a fitted effect of over 55% in size
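qHTS (up to 57 uM final) was run with 24 h compound exposure of reporter cells at 37 °C. Each well was multiplexed: SteadyGlo luminescence measured ATXN2-luciferase expression after a fluorogenic Gly-Phe-AFC viability readout (25 uM final).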
* = called active by the depositor; i = inactive; ? = inconclusive; . = no result given. Hits are enriched below; roughly 7% of the tested compounds scored in any of these assays. Unless noted, the call rests on the fitted dose curve; in most records, active means well fitted curve in the direction sought with a large enough effect; inconclusive means small, poorly fitted or top-dose-only effect, or another doubt; inactive means no such curve, though single readings can be large; an effect the other way counts as inactive or inconclusive.

SMILES	IL-1B inflam inh	D3 ag	a7 integrin act	ATXN viability	DRD3 antagonist	ATXN2 expr inh
Cc1cc(NCc2ccccc2)n2ncc(-c3ccccc3)c2n1	-29	16	10%	i	50	181%
CC(=O)n1cc(N(C(=O)CCl)c2ccc(C)cc2)c2ccccc21	-95*	-11	-61%	10µM*	-67*	8.9µM*
O=S1(=O)[C@H]2C[C@@H]3C=C[C@@]2(CN1Cc1cccc(Cl)c1)O3	8	7	7%	i	0	3%
CCCCCc1c(-c2ccc(F)cc2)ncn1CCc1ccccc1OC	-51*	2	.	?	6	?
Cc1ccc(-c2c[n+]3c(n2-c2ccccc2)CCC3)cc1	-53*	-23	-27%	i	-27	-35%
Cn1c(-c2ccccc2)cnc1SCc1nc2ccccc2c(=O)[nH]1	-10	4	-7%	i	24	5%
O=C(NCCN1CCN(C(=O)c2c(F)cccc2F)CC1)C(=O)Nc1ccc(Cl)cc1	-7	11	23%	?	24	-14%
Oc1cccc(NC(=S)Nc2ccc(SC(F)F)cc2)c1	-58*	-10	2%	i	5	-2%
CC(C)(C)C(C(=O)NCc1ccccc1)N1CCN(CCN2CCOCC2)CC1 (stereo not drawn)	-20	-18	.	.	-64*	.
O=C1c2cccnc2-c2ncccc21	6	1	-10%	?	1	-1%
C=CCN1CCCC1CNC(=O)c1cc2[nH]nnc2cc1OC (stereo not drawn)	-16	-86	.	i	-81*	1%
CCNc1ccc(Br)cc(C(=O)/C=C/c2ccc(Cl)cc2Cl)c1=O	-98*	-4	-67%	?	-78*	32µM*
C=CCSc1nnc(NC(=O)c2nc(SCC)ncc2Cl)s1	22	15	-8%	i	4	-10%
NC1=Nc2cccc3cccc1c23	-65*	-33	7.9µM*	.	-29	?
Cc1ccc(C(=O)CC(=O)c2ccccc2C)c(O)c1	67	11	-10%	.	-50*	2%
CS(=O)(=O)Nc1ccc(C(=O)Nc2ccc3c(c2)OCO3)cc1	-29	-2	4%	i	1	21%
CCOC(=O)c1c(NC(=O)c2ccccc2Cl)sc2c1CCCC2	.	5	.	i	.	7%
Brc1cccc(OCCN2CCCCC2)c1	-7	-36	3%	i	-92*	0%
O=C(NC(NC(=S)Nc1cc(Cl)ccc1Cl)C(Cl)(Cl)Cl)c1ccco1 (stereo not drawn)	-80*	-33	-9%	i	?	?
CC(=O)c1ccc(OCc2ccc(C(=O)c3ccccc3)cc2)cc1	-61*	0	-12%	i	6	-12%
CCOC(=O)[C@]12CCCC=C1N(Cc1cccc3ccccc13)C(=O)[C@H](CC(=O)NCc1cccc3ccccc13)C2	-6	-1	.	i	19	5%
COCCCNC(=O)/C(C#N)=C/c1c(N2CCN(c3ccccc3)CC2)nc2c(C)cccn2c1=O	-7	2	?	i	5	.
O=C1c2ccc([N+](=O)[O-])cc2S(=O)(=O)N1Cc1ccccc1	-94*	-14	9%	i	-29	-5%
COc1cccc(/C=C/C(=O)c2ccc(NC3=NCCCS3)cc2)c1	-98*	-8	0%	.	-54*	?
COc1ccc(CNc2nccs2)cc1OC	18	1	-18%	i	3	18%
SMILES	IL-1B inflam inh	D3 ag	a7 integrin act	ATXN viability	DRD3 antagonist	ATXN2 expr inh
CC(C)NC(=O)CN1CCN(c2ncccn2)CC1	31	6	-17%	i	-54*	-7%
COC(=O)c1sccc1NC(=O)c1cc(C)on1	9	-10	25%	i	-53*	3%
CC1CN(CC(=O)NCc2ccccc2)CC(C)O1 (stereo not drawn)	13	-19	14%	i	-7	1%
COc1cc(C2CC(=O)c3cnc(NC(=O)COc4ccccc4)nc3C2)cc(OC)c1OC (stereo not drawn)	35	36*	-24%	i	6	9%
CC(=O)NC(=O)COC(=O)/C=C/c1c(C)nn(Cc2c(Cl)cccc2Cl)c1Cl	28	2	6%	i	-56*	11%
CCOc1ccc(C(=O)N2CCN(CCc3ccccc3)CC2)cc1OCC	34	-2	-18%	i	-17	2%
Cc1ccc(C)c(N(C)S(=O)(=O)c2ccc3[nH]cc(C(=O)NCCN4CCOCC4)c(=O)c3c2)c1	-63*	-1	-4%	i	-2	1%
O=C(Nc1ccc(Br)cc1)c1ccccc1Br	-56*	4	-17%	i	5	-6%
Clc1ccc(OCCN2CCN(c3ncnc4sccc34)CC2)cc1	-8	24	-24%	i	1	-29%
CC(OC(=O)/C=C/c1ccc2ccccc2n1)C(=O)N(C)c1ccccc1 (stereo not drawn)	-2	4	-21%	i	8	36%
COc1ccc(S(=O)(=O)CCC(=O)Nc2c(C)cccc2C)cc1	-14	4	2%	i	14	0%
C/C(=N\Nc1cc(C)nc(-c2ccccc2)n1)c1cccc([N+](=O)[O-])c1	-29	8	-42%	?	37	-30%
Cc1cc2c(OCC(O)CN3CCCCC3)cccc2[nH]1 (stereo not drawn)	5	-7	4%	i	-16	-15%
COC(=O)c1c(NC(=O)Cc2cccs2)sc(C(=O)NC2CCCCC2)c1C	18	6	11%	?	-12	3%
CCC(C)N(C(=O)CSc1ncnc2sccc12)C1CCS(=O)(=O)C1 (stereo not drawn)	0	0	0%	i	7	.
CN1CCN(C(=O)CCN2C(=O)/C(=C\c3ccccc3F)SC2=S)CC1	-51*	-7	-36%	?	1	0%
O=C(C=Cc1ccccc1)c1c[nH]c2ccccc2c1=O	-98*	-12	-68%	?	?	?
CO[C@H]1CN(C)C(=O)c2cc(NC(=O)C3CCOCC3)ccc2OC[C@H](C)N(Cc2nccs2)C[C@H]1C	-62*	5	.	.	20	.
CCOC(=O)N1CCC(N2CCN(S(=O)(=O)CC)CC2)CC1	4	-5	-8%	i	-133*	7%
COc1nc(-c2ccccc2)ccc1-c1noc(-c2ccccc2Br)n1	.	-10	.	.	.	.
CCS(=O)(=O)N1CCN(CC2CC3C=CC2C3)CC1 (stereo not drawn)	18	-7	7%	i	-72*	0%
